According to PubChem BioAssay:
Activity calls are given as the source filed them. Unless noted, how the calls were made is not given here.

What was measured:
[1] = resazurin metabolic signal in HepG2 cells – cell-based, resazurin fluorescence, 24 h, PK04 Diversity Set, profiling panel (AID 1172); details: HepG2 viability, higher = more signal; further: test concentration not given here
[2] = budding yeast growth changes without added modifier – OD600, strain BY4716, 24 h, basal condition, primary screen (AID 1173); details: S. cerevisiae BY4716 growth, OD600, 24 h; higher = more signal, called active from +8 up or from −8 down
[3] = viability profiling in MM1S myeloma cells – cell-based, resazurin fluorescence, basal, 24 h, PK04 Diversity Set, profiling panel (AID 1174); details: higher = more signal, called active from +8 up or from −8 down;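 further: MM1S multiple myeloma cell line; test concentration not given here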
[4] = target: Dihydroorotate dehydrogenase (quinone), mitochondrial (Plasmodium falciparum (isolate 3D7)) (UniProt Q08210); experiment: inhibition of P. falciparum DHODH – biochemical, C-terminal His tag, absorbance 600 nm, primary screen (AID 1175); details: PfDHODH enzyme, DCIP absorbance 600 nm; higher = more signal, called active from +8 up or from −8 down;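 further: recombinant parasite enzyme with a five histidine tag at its C terminus; test concentration not given here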
Dihydroorotate dehydrogenase (quinone), mitochondrial (Plasmodium falciparum (isolate 3D7)), sequence (Q08210 whole entry, looked up): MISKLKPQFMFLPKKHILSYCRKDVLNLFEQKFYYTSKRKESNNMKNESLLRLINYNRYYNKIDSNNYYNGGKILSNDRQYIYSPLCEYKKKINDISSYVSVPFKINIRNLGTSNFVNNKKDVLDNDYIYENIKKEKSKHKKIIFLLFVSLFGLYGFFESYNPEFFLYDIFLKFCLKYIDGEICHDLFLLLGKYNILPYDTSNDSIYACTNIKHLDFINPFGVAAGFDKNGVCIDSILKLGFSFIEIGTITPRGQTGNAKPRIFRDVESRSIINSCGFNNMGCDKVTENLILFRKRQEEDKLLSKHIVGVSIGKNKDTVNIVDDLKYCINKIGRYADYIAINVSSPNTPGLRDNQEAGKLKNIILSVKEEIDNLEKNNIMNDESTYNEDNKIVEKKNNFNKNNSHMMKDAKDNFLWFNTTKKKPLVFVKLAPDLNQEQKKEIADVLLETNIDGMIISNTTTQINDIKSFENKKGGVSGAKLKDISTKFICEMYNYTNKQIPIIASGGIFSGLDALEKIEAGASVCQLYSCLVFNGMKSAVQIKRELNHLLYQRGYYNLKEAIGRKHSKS

[5] = inhibition of PAO1 biofilm formation – strain PAO1, LB-PBS medium, absorbance 600 nm, primary screen (AID 1176); further: test concentration not given here; details: P. aeruginosa PAO1 growth/biofilm, A600, 12 h; higher = more signal
[6] = growth modulation of vineyard yeast isolate – strain RM11-1a, OD600, basal, 24 h, primary screen (AID 1177);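 further: cultures grown under basal conditions with no added stressor; test concentration not given here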; details: S. cerevisiae RM11-1a growth, OD600, 24 h; higher = more signal, called active from +8 up or from −8 down
[7] = growth of efflux-deficient E. coli DRC39 – strain DRC39, OD650, 24 h, E. coli filamentation inducers, primary screen (AID 1178);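 further: growth measured as culture turbidity by optical density at 650 nm; test concentration not given here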; details: E. coli DRC39 acrAB, higher = more signal, called active from +8 up or from −8 down
[8] = growth of efflux-deficient E. coli DRC39 – strain DRC39, OD650, 48 h, E. coli filamentation inducers, primary screen (AID 1179);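 further: screen aims at cell division blockers that make cells filament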; details: E. coli DRC39 delta-acrAB growth, higher = more signal, called active from +8 up or from −8 down
[9] = viability profiling in RPMI8226 myeloma cells – cell-based, resazurin fluorescence, basal, 24 h, PK04 Diversity Set, profiling panel (AID 1180); details: higher = more signal;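 further: RPMI8826 multiple myeloma cell line at 5000 cells per well; test concentration not given here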
[10] = target: E3 ubiquitin-protein ligase XIAP (Homo sapiens) (UniProt P98170); experiment: small molecules binding XIAP protein – biophysical, small-molecule microarray, fluorescence 635 nm, primary screen (AID 1181); details: higher = more signal;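 further: score merges 667 nm emission and signal to noise over triplicate slides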
E3 ubiquitin-protein ligase XIAP (Homo sapiens), sequence (P98170 whole entry, looked up): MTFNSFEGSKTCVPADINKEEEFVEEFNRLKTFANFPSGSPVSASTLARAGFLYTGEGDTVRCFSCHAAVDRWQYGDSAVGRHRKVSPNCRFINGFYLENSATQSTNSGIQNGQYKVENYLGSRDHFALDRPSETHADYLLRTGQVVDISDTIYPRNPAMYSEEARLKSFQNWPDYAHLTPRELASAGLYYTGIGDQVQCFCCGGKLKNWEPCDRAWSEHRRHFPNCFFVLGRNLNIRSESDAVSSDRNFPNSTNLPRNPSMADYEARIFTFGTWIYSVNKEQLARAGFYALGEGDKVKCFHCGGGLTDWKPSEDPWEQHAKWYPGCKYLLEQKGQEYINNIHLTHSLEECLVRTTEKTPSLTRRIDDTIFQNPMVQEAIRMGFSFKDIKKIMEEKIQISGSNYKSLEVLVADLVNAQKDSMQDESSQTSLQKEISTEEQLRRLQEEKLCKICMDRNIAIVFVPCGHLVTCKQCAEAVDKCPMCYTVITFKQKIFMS

Row | Structure (SMILES) | z-score [1] | z-score [2] | z-score [3] | composite z-score [4] | z-score [5] | z-score [6] | z-score [7] | z-score [8] | z-score [9] | composite z-score [10]
1 | CC1=C2[C@@H](CCc3ccccc3)OB(O)C[C@@H]2[C@@H]2C(=O)N(Cc3ccccc3)C(=O)[C@@H]2C1 | -0.819 | -4.86 (inactive) | -0.249 (inactive) | -1.71 (inactive) | 0.118 (inactive) | -0.849 (inactive) | -0.204 (inactive) | -0.225 (inactive) | -0.26 | -0.193
2 | COCCCNC(=O)[C@@]1(CCC(=O)OC(C)(C)C)N=C(c2ccc(OCCCO)cc2)O[C@H]1c1ccccc1N=[N+]=[N-] | 1.6 | -0.497 (inactive) | -0.0477 (inactive) | -0.291 (inactive) | -0.165 (inactive) | 0.252 (inactive) | 1.42 (inactive) | 0.268 (inactive) | 0.72 | -0.0773
3 | CCOC(=O)C1=C[C@@H](C(C)(C)C)N(S(=O)(=O)c2ccc(C)cc2)[C@H]1c1cccc2ccccc12 | -0.433 | 3.26 (inactive) | -0.835 (inactive) | 0.716 (inactive) | 0.312 (inactive) | 3.01 (inactive) | -0.624 (inactive) | -0.511 (inactive) | -2.66 | 0.307
4 | C=CC[C@]1(C(=O)N2CCCCC2)N=C(c2ccc(OCCCO)cc2)O[C@H]1c1ccccc1CN=[N+]=[N-] | 0.948 | -1.03 (inactive) | -0.398 (inactive) | -0.709 (inactive) | -0.124 (inactive) | 0.0349 (inactive) | 0.552 (inactive) | 1.11 (inactive) | 0.128 | 0.354
5 | [N-]=[N+]=Nc1ccccc1[C@@H]1OC(c2ccc(OCCCO)cc2)=N[C@]1(Cc1ccccc1)C(=O)O | 0.841 | 0.307 (inactive) | 0.492 (inactive) | 1.72 (inactive) | -0.664 (inactive) | 2.5 (inactive) | 2.46 (inactive) | 0.921 (inactive) | 0.514 | 0.0269
6 | Cc1ccc(S[C@]2(C(=O)NC(C)C)CC(=O)N(Cc3cc(C(F)(F)F)cc(C(F)(F)F)c3)[C@@H]2c2ccc(CO)cc2)cc1 | -0.489 | -1.33 (inactive) | 0.528 (inactive) | -1.06 (inactive) | 0.31 (inactive) | -0.656 (inactive) | -0.0813 (inactive) | -0.229 (inactive) | 0.483 | -0.0125
7 | COC(=O)C1=CC(CCCO)=CC(c2cccs2)N(C)C=C1C(=O)OC (stereo not given) | -0.86 | 0.856 (inactive) | -0.482 (inactive) | 0.75 (inactive) | 0.462 (inactive) | 1.13 (inactive) | -0.187 (inactive) | -0.532 (inactive) | 0.0222 | 0.212
8 | NC(=O)NCC#Cc1ccc2c(c1)[C@]1(C(=O)N2)[C@H](c2ccccc2OCCO)N2[C@H](c3ccccc3)[C@H](c3ccccc3)OC(=O)[C@H]2[C@@H]1C(=O)NC[C@H](O)c1ccccc1 | 0.999 | -0.589 (inactive) | 1.62 (inactive) | -0.253 (inactive) | 0.601 (inactive) | 1.94 (inactive) | 1.22 (inactive) | 0.693 (inactive) | 0.462 | 0.254
9 | CC(C)C(CO)N1C(=O)[C@@H]2C3C(=O)OCCC/C=C\[C@H]3OC23C=CCN(Cn2nnc4ccccc42)C(=O)[C@@H]13 (stereo not given in full) | 0.658 | -0.133 (inactive) | 0.184 (inactive) | -1.09 (inactive) | 0.233 (inactive) | -0.0374 (inactive) | 0.246 (inactive) | 0.118 (inactive) | 0.37 | -0.0367
10 | CCOC(=O)[C@@H]1CCCCN1C(=O)C(=O)OC | -0.165 | 0.016 (inactive) | -0.05 (inactive) | 0.0044 (inactive) | -0.255 (inactive) | 0.245 (inactive) | -0.26 (inactive) | -0.253 (inactive) | -0.64 | 0.269
11 | C=CCN1C(=O)[C@]2(CCC(=O)OC(C)(C)C)N=C(c3ccc(OCCCO)cc3)O[C@@H]2c2ccccc21 | -1.11 | -1.32 (inactive) | -3.44 (inactive) | -0.292 (inactive) | 0.314 (inactive) | 0.853 (inactive) | 0.93 (inactive) | 0.685 (inactive) | -6.48 | -0.0387
12 | COCC(=C=CC[C@H](O)c1ccc(CO)o1)CCO | -0.116 | -1.63 (inactive) | -0.0463 (inactive) | -2.35 (inactive) | -0.165 (inactive) | 0.256 (inactive) | -0.401 (inactive) | -0.524 (inactive) | 0.036 | 0.536
13 | C=CCC(OC(C)=O)[C@@H]1[C@@H](N(Cc2cc3ccccc3o2)C(=O)Cc2ccc(F)cc2)c2cc(OCCCO)ccc2N1C(=O)Cc1ccc2ccccc2c1 (stereo not given in full) | 0.278 | -0.0417 (inactive) | 0.72 (inactive) | -13.4 (active) | 0.526 (inactive) | -0.146 (inactive) | -1 (inactive) | -0.861 (inactive) | 0.189 | 0.109
14 | COCC(=C=CC[C@H](O)c1ccc(OCCO)cc1)CCO | 0.996 | -0.415 (inactive) | 0.654 (inactive) | -1.15 (inactive) | -0.0342 (inactive) | 0.137 (inactive) | 0.53 (inactive) | 0.209 (inactive) | 0.854 | 0.102
15 | CN1C(=O)C2C=CC(C(O)c3cccn3C)N(Nc3ccc([N+](=O)[O-])cc3[N+](=O)[O-])C2C1=O (stereo not given) | -0.929 | 1.1 (inactive) | -1.76 (inactive) | -0.145 (inactive) | 0.667 (inactive) | 0.407 (inactive) | -0.314 (inactive) | -0.119 (inactive) | -1.34 | -0.354
16 | [N-]=[N+]=Nc1ccccc1C[C@]1(C(=O)NCCN2CCOCC2)COC(c2ccc(OCCCO)cc2)=N1 | 1.14 | -1.84 (inactive) | 0.892 (inactive) | 0.137 (inactive) | 0.289 (inactive) | -0.71 (inactive) | 0.947 (inactive) | 0.361 (inactive) | 1.13 | -0.237
17 | CN(C)C(=O)[C@]1(CCC(=O)OC(C)(C)C)N=C(c2ccc(OCCCO)cc2)O[C@@H]1c1ccccc1CN=[N+]=[N-] | 1.52 | -0.756 (inactive) | 0.136 (inactive) | -0.369 (inactive) | -0.36 (inactive) | -0.0274 (inactive) | 0.0547 (inactive) | -0.0727 (inactive) | 0.471 | -0.0501
18 | [N-]=[N+]=Nc1ccccc1[C@H]1OC(c2ccc(OCCCO)cc2)=N[C@@]1(Cc1ccccc1)C(=O)NCCN1CCOCC1 | -0.564 | -2.44 (inactive) | -1.5 (inactive) | 0.73 (inactive) | 0.314 (inactive) | 0.964 (inactive) | 2.03 (inactive) | 0.627 (inactive) | -1.74 | 0.643
19 | C=CC[C@@]1(C(=O)NCCCOC)N=C(c2ccc(OCCCO)cc2)O[C@@H]1c1ccccc1N=[N+]=[N-] | 1.06 | -0.537 (inactive) | -0.394 (inactive) | 1.05 (inactive) | -0.814 (inactive) | 0.464 (inactive) | 0.868 (inactive) | 1.43 (inactive) | -0.137 | 0.598
20 | COC(=O)[C@@]1(Cc2ccccc2)[C@H]2c3cc(C(=O)N(C)C)n(Cc4ccc(C)o4)c3C[C@H]2CN1C(=O)c1ccccc1 | -0.98 | 1.51 (inactive) | -3.41 (inactive) | -2.93 (inactive) | 3.55 (inactive) | 1.25 (inactive) | -0.513 (inactive) | -1.08 (inactive) | -3.13 | 0.696
21 | [N-]=[N+]=Nc1ccccc1C[C@]1(C(=O)N2CCOCC2)COC(c2ccc(OCCCO)cc2)=N1 | 1.27 | -3.78 (inactive) | 0.632 (inactive) | 0.265 (inactive) | -0.537 (inactive) | -0.85 (inactive) | 1.08 (inactive) | 0.906 (inactive) | 1.02 | 0.138
22 | CS(=O)(=O)CCOC(=O)C1=CC(CCCO)=CC(c2ccc(CN3CCCC3)cc2)N(Cc2sc3ccccc3c2Cl)C=C1C(=O)OCCS(C)(=O)=O (stereo not given) | -0.518 | -2.76 (inactive) | -0.0646 (inactive) | -0.449 (inactive) | -0.259 (inactive) | 0.34 (inactive) | 0.285 (inactive) | 0.309 (inactive) | -0.0127 | -0.247
23 | COc1ccc(CCNC(=O)[C@@]2(c3ccc([N+](=O)[O-])cc3)CC(=O)N(C3CCCCC3)[C@@H]2c2ccc(CO)cc2)cc1 | 0.159 | -0.0229 (inactive) | -0.881 (inactive) | 0.395 (inactive) | -0.342 (inactive) | 1.14 (inactive) | 0.914 (inactive) | 0.686 (inactive) | 0.556 | -0.0333
24 | CCOc1cc(C(O)C2C=CC3C(=O)NC(=O)C3N2Nc2ccc(Cl)cc2Cl)ccc1O (stereo not given) | -1.37 | 0.203 (inactive) | -2.35 (inactive) | 0.0681 (inactive) | 1.4 (inactive) | 0.358 (inactive) | -0.748 (inactive) | -0.75 (inactive) | -1.68 | 0.659
25 | COCC(=C=CC[C@H](O)c1ccccc1OCCO)C[C@H](O)c1ccccn1 | 0.839 | -0.329 (inactive) | 0.324 (inactive) | -2.09 (inactive) | 0.354 (inactive) | -0.115 (inactive) | 0.696 (inactive) | 0.547 (inactive) | -0.543 | -0.102
26 | CCOC(=O)C[C@H]1[C@H](OC(=O)c2ccccc2-c2ccccc2)[C@@H](NC(=O)c2ccc3ccccc3n2)c2cc(OCCCO)ccc2N1C(=O)Cc1ccc(OC)cc1 | -0.271 | 0.64 (inactive) | -0.343 (inactive) | 0.315 (inactive) | 0.413 (inactive) | -0.384 (inactive) | -0.42 (inactive) | -0.281 (inactive) | -0.0052 | -0.408
27 | COCCOC(=O)N1C(=O)[C@@]2(c3cc(C#CC4(O)CCCCCC4)ccc31)[C@H](C(=O)N1CCc3cc(OC)c(OC)cc3C1)[C@H]1C(=O)O[C@H](c3ccccc3)[C@H](c3ccccc3)N1[C@@H]2c1ccc(OCCO)cc1 | -0.614 | 1.66 (inactive) | -0.935 (inactive) | -0.494 (inactive) | 3.41 (inactive) | 2.54 (inactive) | -0.201 (inactive) | 0.389 (inactive) | -0.607 | 0.107
